# Source: PubChem BioAssay (EPA / NIEHS)
# “And” between values parts separate entries of the source, which are not always exact repeats. Identical values can stand only once. Results filed as inconclusive are left out. Some structures have more than one record in an assay (separate samples or runs), and their calls can disagree. The source made the active and inactive calls. Rule for the calls: active = hit-call score of the fitted dose curve at least 0.9, where 1 is the maximum; inconclusive = response in the unintended direction; inactive = score below 0.9.
# Tests used:
# [1] = ATG_XTT_Cytotoxicity: Cytotoxicity Assessment in the Attagene TRANS-FACTORIAL HepG2 Assay (AID 2283584)
# In short: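 Cells: human HepG2, transiently transfected with MRTU reporter constructs. Exposure 24 h. Readout: XTT, cell number. Baseline/neg ctrl DMSO; loss-of-signal scored.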
# [2] = target: Cellular tumor antigen p53 (Homo sapiens) (UniProt P04637); assay: TOX21_p53_BLA_p2_ratio: Tox21 HCT-116 p53 Agonism Beta-lactamase Assay, Ratio, Phase 2 (AID 2283592)
# In short: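 Plated HCT116 p53-bla cells (4000/well) received compound after 5 h, then 16 h at 37C/5% CO2. CCF4-AM added, 2 h RT. Ratio of 460 to 530 nm emission taken as the p53 reporter signal.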
# [3] = TOX21_p53_BLA_p3_viability: Viability Assessment in the Tox21 HCT-116 p53 Agonism Beta-lactamase Assay, Phase 3 (AID 2283593);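 note: cells exposed to compound for 16 h before reading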
# In short: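 HCT116 cells, 4000/well, dosed 5 h after plating by pin transfer (217-fold dilution from DMSO stock) and incubated 16 h at 37C, 5% CO2. Viability read as ATP luminescence with CellTiter-Glo after 30 min at room temperature.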
# [4] = TOX21_p53_BLA_p2_viability: Viability Assessment in the Tox21 HCT-116 p53 Agonism Beta-lactamase Assay, Phase 2 (AID 2283591);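 note: compound exposure lasted 16 h at 37 °C; actives lower the ATP signal meaning cytotoxicity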
# In short: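 HCT116 p53-bla cells, 4000/well, dosed after 5 h plating (217-fold dilution of DMSO stocks) and incubated 16 h at 37C. Viability taken as cellular ATP by CellTiter-Glo luminescence after 30 min RT; signal loss marks cytotoxicity.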
# Sequence of Cellular tumor antigen p53 (Homo sapiens) (P04637 whole entry, looked up): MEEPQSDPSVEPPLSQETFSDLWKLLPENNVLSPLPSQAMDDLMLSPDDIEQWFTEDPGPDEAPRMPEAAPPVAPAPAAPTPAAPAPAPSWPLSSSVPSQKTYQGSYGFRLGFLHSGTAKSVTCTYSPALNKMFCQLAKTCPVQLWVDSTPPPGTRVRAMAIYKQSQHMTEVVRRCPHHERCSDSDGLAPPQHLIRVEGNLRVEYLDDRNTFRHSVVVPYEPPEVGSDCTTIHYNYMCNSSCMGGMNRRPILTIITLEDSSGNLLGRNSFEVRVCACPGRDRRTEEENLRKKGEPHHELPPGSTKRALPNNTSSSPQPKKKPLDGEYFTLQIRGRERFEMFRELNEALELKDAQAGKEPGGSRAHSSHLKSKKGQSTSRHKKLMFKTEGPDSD
smiles,measurement,setting,value
CCCSSCCC,outcome,[1],inactive
Nc1ccc(Cl)c(N)c1,outcome,[1],inactive
CCCCCCCCCCCCc1ccc(O)cc1,AC50,[2],65.5 µM (active)
same,AC50,[3],39.9 µM (active)
Oc1ccc(-c2ccccc2)c(Cl)c1,outcome,[2],inactive
same,outcome,[3],inactive
CC1=C(O)C(=O)C(C)O1 (stereo not drawn),outcome,[1],inactive
same,outcome,[4],inactive
same,outcome,[2],inactive
Cc1ccc(S(=O)(=O)N=C=O)cc1,outcome,[1],inactive
same,outcome,[4],inactive
CC(C)C(=O)OCCOc1ccccc1,outcome,[1],inactive
same,outcome,[4],inactive
same,outcome,[2],inactive
O=C1CCCCCCCCCCC1,outcome,[1],inactive
same,outcome,[4],inactive
same,outcome,[2],inactive
CC(C)=CCCC(C)=CC#N,outcome,[1],inactive
same,outcome,[4],inactive
same,outcome,[2],inactive
O=S(=O)(O)c1ccc(Nc2nc(Nc3ccc(C=Cc4ccc(Nc5nc(Nc6ccc(S(=O)(=O)O)cc6)nc(N(CCO)CCO)n5)cc4S(=O)(=O)O)c(S(=O)(=O)O)c3)nc(N(CCO)CCO)n2)cc1,outcome,[1],inactive
same,outcome,[4],inactive
same,outcome,[2],inactive
Nc1ccnc(=O)[nH]1,outcome,[1],inactive
same,outcome,[4],inactive
same,outcome,[2],inactive
O=C(O)c1cc(O)c2ccccc2c1O,outcome,[1],inactive
same,outcome,[4],inactive
same,outcome,[2],inactive
Oc1ccccc1Cc1ccccc1O,outcome,[1],inactive
same,outcome,[4],inactive
same,outcome,[2],inactive
CN(C)c1ccc2nc3ccc(=[N+](C)C)cc-3sc2c1,outcome,[1],inactive
same,outcome,[4],inactive
same,AC50,[2],8.31 µM (active) and 23 µM (active) and 11.1 µM (active)
CCCCNS(=O)(=O)c1ccc(C)cc1,outcome,[1],inactive
same,outcome,[4],inactive
same,outcome,[2],inactive
CCCC/C=C/C=C\C=O,outcome,[1],inactive
same,outcome,[4],inactive
same,outcome,[2],inactive
CCCCCCCCCCCCC,outcome,[1],inactive
same,outcome,[4],inactive
COc1ccc(-c2coc3cc(O)cc(O)c3c2=O)cc1,outcome,[1],inactive
same,AC50,[4],68.5 µM (active)
same,outcome,[4],inactive
same,AC50,[2],71.6 µM (active) and 72 µM (active)
same,outcome,[3],inactive
CC(CC=O)CC(C)(C)C (stereo not drawn),outcome,[1],inactive
same,outcome,[4],inactive
O=C(O[C@@H]1Cc2c(O)cc(O)cc2O[C@@H]1c1cc(O)c(O)c(O)c1)c1cc(O)c(O)c(O)c1,outcome,[1],inactive
same,outcome,[4],inactive
same,outcome,[2],inactive
CC(=O)CC(=O)Nc1ccccc1C,outcome,[1],inactive
same,outcome,[4],inactive
same,outcome,[2],inactive
Fc1ccc(Br)cc1,outcome,[1],inactive
same,outcome,[4],inactive
same,outcome,[2],inactive
COc1ccc(C(=O)/C(Br)=C\C(=O)O)cc1,outcome,[1],inactive
same,AC50,[4],86.2 µM (active)
same,outcome,[4],inactive
same,AC50,[2],24.8 µM (active) and 24.2 µM (active)
same,AC50,[3],74.8 µM (active)
same,outcome,[3],inactive
CCCCC/C=C\C/C=C\CCCCCCCC(=O)O,outcome,[1],inactive
same,AC50,[4],41.5 µM (active)
same,outcome,[4],inactive
same,AC50,[2],72.9 µM (active)
same,outcome,[2],inactive
CCCCCCCCCC(C)=O,outcome,[1],inactive
same,outcome,[4],inactive
same,outcome,[2],inactive
